Laboratory results reported in PubChem BioAssay.
A number with no mark means an inactive call. The rule behind the calls is not given here.

Target: Pantothenate synthetase (Mycobacterium tuberculosis (strain ATCC 25618 / H37Rv)) (UniProt P9WIL5)
Assay: Recombinant Mtb pantothenate synthetase (PanC) inhibitors, coupled enzyme, confirmatory (AID 375);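 note: 0% = full reaction with vehicle and 100% = no enzyme background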
Settings: coupled enzyme assay; at 10 µM, stronger effect = higher value

Chain of Pantothenate synthetase (Mycobacterium tuberculosis (strain ATCC 25618 / H37Rv)) (P9WIL5 whole entry, looked up): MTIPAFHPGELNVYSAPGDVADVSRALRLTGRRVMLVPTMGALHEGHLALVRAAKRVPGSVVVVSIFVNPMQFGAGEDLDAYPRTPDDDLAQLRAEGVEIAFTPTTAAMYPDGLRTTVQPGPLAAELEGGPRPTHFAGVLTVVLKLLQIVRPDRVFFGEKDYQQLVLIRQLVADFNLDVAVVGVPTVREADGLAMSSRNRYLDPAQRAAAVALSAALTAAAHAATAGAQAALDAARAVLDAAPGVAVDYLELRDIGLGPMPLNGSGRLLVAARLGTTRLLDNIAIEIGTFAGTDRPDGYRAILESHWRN

Structure (SMILES) | inhibition
Cc1ccc2oc(=O)c3cnn(CC(=O)N4CCCCC4C)c3c2c1 (stereo not drawn) | 0%
CC(C)[C@H](NC(=O)OC(C)(C)C)c1nnc(SCc2cccc(F)c2)o1 | 1%
O=C(NC1CCCCC1)C1CCCN1C(=O)NCc1ccccc1 (stereo not drawn) | 4%
CCOc1ccc2oc(-c3ccccc3)c(C(=O)N3CCN(CCO)CC3)c2c1 | 0%
O=S(=O)(c1ccc2c(c1)nc1n2CCC1)N1CCOCC1 | 0%
CCCCc1nc2n[nH]c(N)c2c2c1CCCC2 | 0%
COc1ccc2cc(CN(CCO)C(=O)c3ccc(Br)cc3)c(=O)[nH]c2c1 | 14%
CCOC(=O)C1=C(N)OC2=C(C(=O)CC(C)(C)C2)C1c1ccco1 (stereo not drawn) | 5%
COc1ccc(C(=O)CSc2nc(C)cc(=O)[nH]2)cc1 | 0%
OC(CN1CCN(c2ccccn2)CC1)Cn1c2ccccc2c2ccccc21 (stereo not drawn) | 0%
FC(F)(F)c1nnc2ccc(NCn3nnc4ccccc43)nn12 | 3%
CCOC(=O)C(C)Sc1nnc(Cc2cc(=O)[nH]c(=O)[nH]2)n1-c1ccc(Cl)cc1 (stereo not drawn) | 0%
CC(C)OC(=O)CSc1nnnn1-c1ccc2c(c1)OCCO2 | 2%
O=C(CCSc1ccccc1)Nc1ccc(S(=O)(=O)N2CCOCC2)cc1 | 7%
Cc1ccc(CNc2cc(-c3nn4c(C)nnc4s3)ccc2C)s1 | 4%
O=C(COC(=O)c1ccccc1C(=O)c1ccccc1)c1ccco1 | 0%
N#CCSc1nc2c(c(C3CC=CCC3)c1C#N)CCC2 (stereo not drawn) | 6%
CC(=O)NC(C)c1nc2ccccc2n1C(C)C (stereo not drawn) | 6%
c1ccc(CC2CCN(C(c3cccs3)c3nnnn3C3CCCC3)CC2)cc1 (stereo not drawn) | 3%
Cc1nc2scc(-c3ccco3)c2c(=O)n1/N=C/N(C)C | 0%
CNC(=O)C1C2C=CC3(O2)C1C(=O)N(C1CC1)C3C(=O)NCc1ccc(OC)cc1 (stereo not drawn) | 0%
CCN(CC(=O)NC(=O)NCc1ccco1)Cc1nc2ccccc2c(=O)[nH]1 | 0%
O=C(Nc1ccccc1-c1ccccc1)NC1CCN(CC(=O)N2CCOCC2)CC1 | 0%
